Screens (PubChem BioAssay)
DT40 TDP1 no CPT: qHTS for Inhibitors of human tyrosyl-DNA phosphodiesterase 1 (TDP1): qHTS in cells in absence of CPT | actives 15% (n = 420,000) | Potency, µM (doses to about 46.2 µM), for the others: top-dose activity change, negative = growth inhibition, actives largely listed as inhibitors | DT40 Tdp1-/- hTDP1 cells, no CPT, ATP luminescence, 48 h | AID 686978, 2013; note: potency is the fitted concentration of half-maximal effect; nearly all actives have a fitted effect of over 55% in size
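Chicken DT40 Tdp1-/- cells stably complemented with human TDP1 were seeded at 400 cells/well with DMSO in place of 20 nM camptothecin. After compound pinning, cells grew at least 48 hr at 37 °C; viability read by CellTiter-Glo luminescence.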
RORg inh: inhibitors of mouse ROR gamma transcriptional activity. Drosophila S2 Gal4-RORgamma UAS-luciferase reporter, 20 h. Potency, µM (titrated, usually from 53.6 µM), for inactives: top-dose activity change, negative = inhibition, usual class: inhibitors. actives 5.4% (n = 310,000); note: potency is the fitted concentration of half-maximal effect; nearly all actives have a fitted effect of over 60% in size
Target sequence (P51450 whole entry, looked up, the tested form may be a part): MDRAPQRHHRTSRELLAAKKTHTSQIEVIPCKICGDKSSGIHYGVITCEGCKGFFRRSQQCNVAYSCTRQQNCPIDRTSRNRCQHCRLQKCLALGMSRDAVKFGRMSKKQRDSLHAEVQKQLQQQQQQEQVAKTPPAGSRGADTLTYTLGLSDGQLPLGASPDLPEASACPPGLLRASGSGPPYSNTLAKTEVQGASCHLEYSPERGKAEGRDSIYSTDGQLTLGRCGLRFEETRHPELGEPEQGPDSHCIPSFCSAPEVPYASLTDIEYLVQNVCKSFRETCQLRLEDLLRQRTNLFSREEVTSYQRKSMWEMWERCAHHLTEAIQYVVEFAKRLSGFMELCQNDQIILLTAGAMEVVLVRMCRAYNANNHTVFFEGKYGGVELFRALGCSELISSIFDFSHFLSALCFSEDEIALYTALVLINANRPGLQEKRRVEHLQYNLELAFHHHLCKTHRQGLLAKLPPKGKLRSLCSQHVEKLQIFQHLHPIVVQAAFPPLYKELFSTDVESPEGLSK
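Compounds are pin-transferred onto Drosophila Schneider cells expressing a copper-inducible Gal4–ROR gamma transactivation domain fusion. After 1 hr, copper sulfate is added to 700 uM final; luciferase is read 20 hr later.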
DT40 TDP1 CPT: DT40-hTDP1 cell growth loss with CPT. chicken DT40 Tdp1-/-;hTDP1 cells + 20 nM CPT, ATP luminescence, 48 h. Potency, µM (top dose mostly 46.2 µM), without a hit: at the top dose activity change, negative = growth inhibition, most hits filed as inhibitors. actives 12% (n = 420,000); note: potency is the fitted concentration of half-maximal effect; nearly all actives have a fitted effect of over 55% in size
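Cell growth measured by CellTiter-Glo luminescence after a minimum 48 h, 37 C compound exposure with 20 nM CPT in Tdp1-knockout DT40 cells stably expressing hTDP1, seeded 400/well; qHTS titration format.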
IL1B secr inh: inflammasome signaling inhibition, IL-1 beta readout | THP-1 LPS/ATP IL-1B secretion, AlphaLISA, 16 h; stronger effect = lower value | actives 4.7% (n = 360,000) | activity change, % at 57.5 µM; in the data active = activity change below about -50%; inconclusive = mostly about -30% to -49%
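Secreted IL-1B measured by AlphaLISA bead assay after 16 h compound exposure of THP-1 cells; compounds (final up to 57.5 uM) added 1 h before LPS (250 ng/mL) and ATP (1.25 mM) stimulation; lower signal means less secretion.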
LDHA inh: inhibitors of human lactate dehydrogenase A. P00338. purified LDHA, NADH/diaphorase-resazurin fluorescence; stronger effect = lower value. actives 0.15% (n = 480,000). activity change, % (values are at about 110 or 230 µM); in the data active = activity change below about -30%; inconclusive = mostly about -25% to -30%;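 note: plate controls were DMSO wells for no effect and wells without enzyme for full effect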
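Remaining NADH was detected by diaphorase (0.133 mg/mL) converting 37 µM resazurin to fluorescent resorufin, read at 0 and 20 minutes. The preceding 5-minute room-temperature reaction used 2 nM LDHA, 0.2 mM sodium pyruvate and 0.06 mM NADH at pH 7.4.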
VP16 counter: counter-screen for ROR gamma inhibitors: Gal4-VP16 reporter; Drosophila S2 Gal4-VP16 UAS-luciferase, luminescence, 20 h; Potency, µM (series often up to 53.6 µM), inactives show at the top dose activity, negative = inhibition, actives largely listed as inhibitors; actives 3.5% (n = 310,000);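 note: Gal4-VP16 expression switched on by copper sulfate through the metallothionein promoter; potency is the fitted concentration of half-maximal effect; nearly all actives have a fitted effect of over 50% in size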
Active calls of the source: *; ? = inconclusive; nt = not tested or not shown. This is a sample that favours compounds with a hit; in the whole collection about 18% have one here. Unless noted, calls come from the whole dose curve; as a rule, active = well fitted curve in the direction sought with a large enough effect; inconclusive = small, poorly fitted or top-dose-only effect, or another doubt; inactive = no such curve, though single readings can be large; an effect the other way counts as inactive or inconclusive. Unless noted, % is set by controls: 0 for no effect and ±100 for the full control effect.

SMILES	DT40 TDP1 no CPT	RORg inh	DT40 TDP1 CPT	IL1B secr inh	LDHA inh	VP16 counter
CC(=O)c1ccc(NC(=O)CSc2nc3ccccc3o2)cc1	nt	nt	nt	nt	4.0	nt
CCNC(=S)N/N=C/c1ccc(C#N)cc1	?	7.08µM*	-83.3%	-0.3	-3.9	17.8µM*
Cc1onc(-c2ccccc2)c1-c1nnc(CN2CCN(S(=O)(=O)c3ccccc3F)CC2)o1	?	nt	20.6µM*	-6.6	6.9	nt
CCOC(=O)C1CCN(c2nc3ccccc3nc2C(C#N)C(=O)OC(C)COC)CC1 (stereo unspecified)	18.4µM*	-24.5%	20.6µM*	-2.4	2.6	-3.4%
Cc1cccc(-c2cnc(C(O)Cc3ccccc3)[nH]2)c1 (stereo unspecified)	?	nt	16.4µM*	4.4	2.3	nt
c1ccc(CCC2Cc3ccccc3N2)cc1 (stereo unspecified)	-1.7%	nt	?	-4.5	-0.8	nt
C=CCn1c(SCC)nc2c1c(=O)[nH]c(=O)n2C	nt	nt	nt	nt	-15.3	nt
COc1ccc(NC(=O)CCc2nnc3ccc(N4CCN(c5cccc(OC)c5)CC4)nn23)cc1	14.6µM*	16.8%	?	-1.2	3.7	5.2%
COc1ccc(C(=O)OCC(=O)NCc2ccco2)cc1OC	-6.1%	-24.6%	11.3%	-3.4	0.8	-0.5%
CC1CC(C)CN(C(=O)c2cc3cc(Br)cc(Br)c3o2)C1 (stereo unspecified)	?	14.8%	-2.1%	-69.6*	-6.8	-0.4%
CCc1cc2c(=O)c(-c3nc4ccccc4n3C)coc2c(CN2CCC(C)CC2)c1O	6.51µM*	-18.3%	?	54.8	-3.3	7.8%
COc1ccc(Br)cc1/C=C(/C#N)C(=O)C(C)(C)C	nt	nt	nt	nt	0.0	nt
O=C(Nc1cccc2ccccc12)c1cc2c(cc1Br)OCO2	?	16.4%	?	-17.6	4.4	-0.9%
O=C(NC1CCCCC1)c1cc(S(=O)(=O)N2CCN(c3ccccc3)CC2)ccc1Cl	?	nt	?	-8.7	-8.8	nt
O=C1CSc2ccc(C(=O)Nc3cccc(C(=O)NC4CC4)c3)cc2N1	nt	nt	nt	nt	4.9	nt
CN(C)CCCC1Sc2ccccc2Sc2ccccc21 (stereo unspecified)	?	nt	?	-66.1*	-19.6	nt
C=CC[N+](C)(C)Cc1cccc2ccccc12	nt	nt	nt	nt	3.2	nt
O=C(CSc1cn(CCNC(=O)c2c(F)cccc2F)c2ccccc12)Nc1ccccc1F	20.6µM*	nt	?	nt	-3.5	nt
Nn1c(SCC(=O)NCc2ccc(Cl)cc2)nnc1-c1cccs1	nt	nt	nt	nt	-3.7	nt
CCOC(=O)N1CCN(C(=O)c2cccc(N3C(=O)NC4CC3(C)Oc3ccc(Cl)cc34)c2)CC1 (stereo unspecified)	3.26µM*	39.0%	?	8.5	-5.8	-1.6%
CCCc1nc(NCc2ccncc2)c(C#N)c2c1CCCC2	nt	nt	nt	nt	-8.8	nt
O=C(NNC(=S)Nc1ccc(Cl)cc1Cl)c1cccnc1	8.9%	nt	6.5%	-1.7	-2.4	nt
COC(=O)c1ccccc1NC(=O)c1ccc(-c2ccc(Br)cc2)o1	1.64µM*	15.8%	-10.7%	22.3	-3.4	-4.4%
N#Cc1nc(COc2ccc(Cl)cc2)oc1N1CCCCCC1	-25.3%	?	-9.4%	-58.5*	-1.7	-2.9%
COC1=C(OC)C(=O)C(Sc2ccc3ccccc3c2)=CC1=O	1.3µM*	nt	1.3µM*	-104.3*	42.6	nt
SMILES	DT40 TDP1 no CPT	RORg inh	DT40 TDP1 CPT	IL1B secr inh	LDHA inh	VP16 counter
CSc1ccc(CN2CCC(C)(Oc3ccc(-n4ccnc4)cc3)C2)cc1 (stereo unspecified)	18.4µM*	nt	18.4µM*	?	-9.2	nt
CCOC(=O)[C@]12CCC=C1N(Cc1cccc3ccccc13)C(=O)[C@H](CC(=O)NCc1cccc3ccccc13)C2	?	nt	?	0.0	-4.4	nt
CCOC(=O)N1CCN(c2ccc(Cl)cc2)CC1	-5.2%	3.5%	-2.4%	62.4	-6.4	0.7%
COc1cccc(C(=O)NNC(=O)c2ccccc2)c1	7.4%	-22.4%	-9.1%	14.0	0.7	-12.8%
CCc1noc(CSc2nc(-c3ccco3)nc3ccccc23)n1	nt	nt	nt	nt	14.3	nt
CC1c2cc3c(cc2CCN1CC(=O)Nc1ccccc1)OCCCO3 (stereo unspecified)	23.1µM*	-29.7%	14.6µM*	5.8	-5.1	-3.5%
COc1cccc(Oc2c(C)oc3cc(OCc4ccc(F)cc4)ccc3c2=O)c1	nt	nt	nt	nt	12.4	nt
Cc1cc2cc(CN(Cc3cccs3)C(=S)NCC3CCCO3)c(=O)[nH]c2cc1C (stereo unspecified)	?	35.0%	?	-65.9*	0.6	0.1%
CC(C)CNc1ncnc2c1sc1nc(N3CCOCC3)c3c(c12)CC(C)(C)OC3	10.3µM*	-13.3%	?	-28.8	-5.9	1.1%
Cc1ccc(/C=C/c2onc(C)c2S(=O)(=O)N2CCC(C(=O)N3CCC(C)CC3)CC2)cc1	nt	nt	nt	nt	-0.6	nt
COc1ccc(NC(=S)N2CCC(Cc3ccccc3)CC2)cc1OC	?	12.6µM*	?	20.3	0.2	15.8µM*
C=CCN1C=CC(=O)[C@@H](OC(=O)Nc2ccc(Br)cc2)[C@H]1c1ccccc1Br	?	nt	23.1µM*	-20.3	-3.5	nt
Cc1oc(-c2ccccc2)nc1CC(=O)NCC1(N2CCOCC2)CCCCC1	nt	nt	nt	nt	-4.1	nt
CC(C)CCn1c(-c2nonc2N)nc2ccccc21	?	10µM*	13µM*	14.0	0.7	?
N#Cc1ccc(OCC(=O)Nc2ccc(N3CCCC3)cc2)cc1	11.6µM*	nt	?	-5.0	3.9	nt
CCN(CC(=O)Nc1cc(S(=O)(=O)N2CCCCC2)ccc1C)Cc1ccccc1	18.4µM*	nt	20.6µM*	-14.1	-3.5	nt
Cc1ccc(C(=O)NCCSCc2ccccc2)cc1[N+](=O)[O-]	?	32.5%	?	-6.5	-1.9	0.5%
COCCCn1c(C2CCCCC2)nc2oc3cc(OC)ccc3c(=O)c2c1=O	20.6µM*	-6.7%	?	3.8	-9.8	-0.6%
COC(=O)C1=C(C)N(Cc2ccccc2)C(=NCc2cccc(Cl)c2)N[C@H]1c1ccccc1	20.6µM*	-2.5%	11.6µM*	?	-6.7	-7.4%
COc1ccc(CCNC(=O)C2CC(c3cc(OC)c(OC)c(OC)c3)=NO2)cc1OC (stereo unspecified)	nt	nt	nt	nt	2.9	nt
CCCc1cc(C(=O)Nc2ccccc2SC)cs1	nt	nt	nt	nt	13.1	nt
